Experimental data taken from PubChem BioAssay (NCI).
Compounds without any hit were thinned out: in the full panel of roughly 83,000, 20% have a hit.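 Values shown are percent growth following 48 h exposure of cells in 96-well plates to a single concentration of compound; below 10 was considered active.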 A number with no mark means an inactive call. Active and inactive are the calls of the source.

What was measured:
Experiment in all cases: NCI-60 one-dose screen, 48 h (100 = growth as untreated, 0 = no growth, -100 = all killed)
Settings in all cases: 10 µM
DU-145 prostate = tested on: DU-145 prostate
K-562 leukemia = tested on: K-562 leukemia
MALME-3M melanoma = tested on: MALME-3M melanoma
MDA-MB-231 breast = tested on: MDA-MB-231 breast
RXF 393 renal = tested on: RXF 393 renal
SF-268 CNS = tested on: SF-268 CNS
SF-295 CNS = tested on: SF-295 CNS
SF-539 CNS = tested on: SF-539 CNS
UACC-257 melanoma = tested on: UACC-257 melanoma
M14 melanoma = tested on: M14 melanoma
HCT-15 colon = tested on: HCT-15 colon
HT29 colon = tested on: HT29 colon
SNB-75 CNS = tested on: SNB-75 CNS
SNB-19 CNS = tested on: SNB-19 CNS
U251 CNS = tested on: U251 CNS
PC-3 prostate = tested on: PC-3 prostate
SK-MEL-5 melanoma = tested on: SK-MEL-5 melanoma
UACC-62 melanoma = tested on: UACC-62 melanoma
LOX IMVI melanoma = tested on: LOX IMVI melanoma
SK-MEL-28 melanoma = tested on: SK-MEL-28 melanoma

| SMILES | growth (DU-145 prostate) | growth (K-562 leukemia) | growth (MALME-3M melanoma) | growth (MDA-MB-231 breast) | growth (RXF 393 renal) | growth (SF-268 CNS) | growth (SF-295 CNS) | growth (SF-539 CNS) | growth (UACC-257 melanoma) | growth (M14 melanoma) | growth (HCT-15 colon) | growth (HT29 colon) | growth (SNB-75 CNS) | growth (SNB-19 CNS) | growth (U251 CNS) | growth (PC-3 prostate) | growth (SK-MEL-5 melanoma) | growth (UACC-62 melanoma) | growth (LOX IMVI melanoma) | growth (SK-MEL-28 melanoma) |
| --- | --- | --- | --- | --- | --- | --- | --- | --- | --- | --- | --- | --- | --- | --- | --- | --- | --- | --- | --- | --- |
| CC(C)N(CCOc1ccc(-c2nc3sccn3c2-c2ccnc(S(C)(=O)=O)n2)cc1)C(C)C | 99.9% | 62.9% | 102% | 75.4% | 93.2% | 96.3% | 108% | 95.4% | 78.4% | 112% | 92.8% | 60.3% | 83.5% | 107% | 91.4% | 62.5% | 39.2% | 83.9% | 72.7% | 104% |
| COc1ccc(/C=C2/SC(=S)NC2=O)c(OC)c1OC | 97.9% | 84% | 65.7% | 62.7% | 81.5% | 80.5% | 76.5% | 83.2% | 88.9% | 87.4% | 75.6% | 98.3% | 77.8% | 88.2% | 83.5% | 75.6% | 73.8% | 68.6% | 65.9% | 86.9% |
| Cc1n[nH]c(C)c1N=Nc1cccc2c1C(=O)c1ccccc1C2=O | 101% | 85.6% | 124% | 82.4% | 87.6% | 96.5% | 99.4% | 90.3% | 111% | 106% | 78.4% | 96.8% | 95.1% | 93.1% | 92.4% | 90.5% | 93.1% | 89.5% | 69.8% | 113% |
| CNS(=O)(=O)Oc1ccc(-c2ccc3occc3c2)cc1 | 109% | 89.1% | 116% | 100% | 122% | 102% | 92.9% | 98.1% | 107% | 113% | 92.8% | 99.1% | 106% | 101% | 94.1% | 90.6% | 101% | 87.3% | 96.4% | 94.4% |
| Cc1c(O)c(=O)ccn1C1CCC(CC2CCC(n3ccc(=O)c(O)c3C)CC2)CC1 (stereo not given) | 39.6% | 18.3% | 63.8% | 43.4% | 44.1% | 30.1% | 54.9% | 11.9% | 45.5% | 47.2% | 18.9% | 33.8% | 21.1% | 30.2% | 30.2% | 41.7% | 29.2% | 14.6% | 25% | 49.4% |
| C/C(=N\O)c1ccc(NC(=O)CSc2nnc(-c3ccccc3)n2-c2ccccc2)cc1 | 90.6% | 95.8% | 82.9% | 67.9% | 99.9% | 99.8% | 92.2% | 52.6% | 94.5% | 91.8% | 97.5% | 84% | 45.8% | 97.2% | 59.2% | 73.7% | 48.6% | 81.9% | 63.6% | 97.7% |
| O=C(CC(CC(=O)c1ccccc1)c1ccccc1O)c1ccccc1 | 103% | 89.4% | 91.8% | 90.4% | 107% | 89.8% | 99.9% | 99.1% | 98.4% | 92.8% | 96.5% | 90.3% | 89.1% | 91.2% | 92% | 81% | 88.6% | 81.5% | 93.5% | 101% |
| O=C1CSC(=S)N1/N=C/c1ccc(Cl)s1 | 109% | 105% | 103% | 99.4% | 108% | 91.9% | 100% | 95.1% | 110% | 107% | 97.9% | 110% | 111% | 97.7% | 99.3% | 98.1% | 97% | 100% | 88.5% | 107% |
| O=C(CCl)Oc1ccc(OC(=O)CCl)cc1 | 88.6% | 93.6% | 88.4% | 81.1% | 109% | 93.8% | 108% | 72.8% | 89.1% | 85.9% | 94.1% | 99.9% | 75.3% | 104% | 101% | 89.4% | 82.2% | 85% | 89.3% | 104% |
| CC(=O)C1N=NCC1c1ccccc1 (stereo not given) | 110% | 80.4% | 95.2% | 97.9% | 106% | 104% | 95.4% | 103% | 110% | 99.3% | 96.9% | 105% | 92.1% | 99.9% | 110% | 95.5% | 98.4% | 83.8% | 103% | 112% |
| COc1ccc(-c2n[nH]nc2-c2cc(OC)c(OC)c(OC)c2)cc1 | -14.1% (active) | 8.16% (active) | 37.3% | 14.8% | 33.3% | 9.64% (active) | 13.7% | 10.3% | 69.1% | 12.2% | 25.8% | 4.38% (active) | 50.1% | 58.3% | 1.61% (active) | 23.4% | -53.9% (active) | 38.4% | 9.46% (active) | 64.4% |
| NC(CSC(c1ccccc1)(c1ccccc1)c1cccc2ccccc12)C(=O)O (stereo not given) | 106% | 103% | 112% | 96.1% | 94.2% | 85% | 91.1% | 94.5% | 103% | 108% | 102% | 113% | 87.6% | 84.9% | 93% | 84.3% | 82.6% | 90.4% | 96.9% | 93.7% |
| CN(C)CCOc1cccc(NC2=C(Cl)C(=O)C(Nc3cccc(OCCN(C)C)c3)=C(Cl)C2=O)c1 | -100% (active) | -30.7% (active) | -74.8% (active) | -75.2% (active) | -76.5% (active) | -50% (active) | 66.5% | -86.4% (active) | -97.3% (active) | -74% (active) | -78.6% (active) | -80% (active) | 84% | 6.1% (active) | -93.2% (active) | 5.48% (active) | -95.2% (active) | -82.2% (active) | -81.5% (active) | -63.9% (active) |
| CC(C)C[C@H](NC(=O)Cn1cccc(CNC(=O)c2ccccc2)c1=O)B(O)O | 43.1% | 11.6% | -35.3% (active) | -2.81% (active) | -19% (active) | -19.5% (active) | 1.43% (active) | -16.6% (active) | -9.26% (active) | 12.2% | 64.7% | -0.24% (active) | -4.6% (active) | 34.1% | 17.2% | 35.8% | -34.3% (active) | -17.1% (active) | -60.4% (active) | 19.4% |
| Cc1c(Cl)cccc1NC(=O)CN1CCOCC1 | 102% | 91.6% | 92.6% | 106% | 117% | 97.1% | 99.3% | 106% | 108% | 94.9% | 99% | 84.2% | 88.9% | 117% | 106% | 102% | 101% | 103% | 97.4% | 109% |
| CCN(CC)c1ccc(/C=C2\SC(=O)C(Nc3nnc(-c4cccnc4SCc4ccccc4)o3)C2=O)cc1 (stereo not given) | 28.9% | 14.5% | 57.9% | 39.4% | -13.2% (active) | 57.3% | 12.2% | 13.8% | 56.9% | -11.6% (active) | 15.2% | 3.09% (active) | 44.1% | 63.5% | 3.89% (active) | 16.9% | 27.4% | 30.2% | 42.3% | 50.8% |
